The source of these data is PubChem BioAssay (NCATS).

Molecules are shown by their SMILES. Records with an inconclusive call do not appear. A number with no mark means an inactive call. Calls of active or inactive are those of the source. Calls follow the shape of the dose curve; as a rule, active = well fitted curve in the direction sought with a large enough effect; inconclusive = small, poorly fitted or top-dose-only effect, or another doubt; inactive = no such curve, though single readings can be large; an effect the other way counts as inactive or inconclusive.

Chain of Ubiquitin carboxyl-terminal hydrolase 2 (Homo sapiens) (O75604 whole entry, looked up): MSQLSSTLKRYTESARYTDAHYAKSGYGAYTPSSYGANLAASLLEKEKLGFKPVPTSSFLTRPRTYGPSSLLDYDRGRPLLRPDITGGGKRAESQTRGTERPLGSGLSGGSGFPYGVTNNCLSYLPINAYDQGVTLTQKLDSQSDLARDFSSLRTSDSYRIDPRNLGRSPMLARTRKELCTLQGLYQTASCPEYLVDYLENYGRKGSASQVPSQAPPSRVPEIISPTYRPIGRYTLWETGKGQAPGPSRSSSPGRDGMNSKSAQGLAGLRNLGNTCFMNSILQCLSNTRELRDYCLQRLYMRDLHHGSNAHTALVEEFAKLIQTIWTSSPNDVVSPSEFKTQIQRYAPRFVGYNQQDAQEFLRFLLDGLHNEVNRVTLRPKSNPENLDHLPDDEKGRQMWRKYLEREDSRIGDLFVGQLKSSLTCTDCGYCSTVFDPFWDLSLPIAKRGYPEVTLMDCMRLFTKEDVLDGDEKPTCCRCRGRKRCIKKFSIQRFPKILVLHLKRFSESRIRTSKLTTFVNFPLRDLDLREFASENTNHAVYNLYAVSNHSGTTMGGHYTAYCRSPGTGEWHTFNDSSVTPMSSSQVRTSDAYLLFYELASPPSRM

System in the first assay: not listed separately
The assay is described as follows: qHTS for Inhibitors of Ubiquitin-specific Protease USP2a Using CHOP2 as the Reporter: K633 Counterscreen (AID 652168). Also: % of control where 0% means no effect. As to conditions: No-enzyme DiUb K48 IQF substrate fluorescence interference, kinetic; series mostly up to 57.5 µM; activity change, negative = inhibition: at the top concentration. The essentials:
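Detection-system control: fluorescence of K48-linked DiUb-4IQF substrate (100 nM as added) tracked over time, Ex 525/Em 598, with pinned compounds and no enzyme, in pH 8 Tris buffer containing beta-mercaptoethanol and 0.05% Chaps.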
(In qHTS, concentration-response curves come from the screen itself.)
On to `O=S(=O)(Nc1nccs1)c1ccc(Nc2nc(-c3ccccc3)cs2)cc1`, for which the “activity change, negative = inhibition” value was -4.77%.

For `O=[S+]([O-])(NCc1nccs1)c1ccc(Nc2nc(-c3ccccc3)cs2)cc1`, the “activity change, negative = inhibition” value is 1%.

Turning to `Cc1ccc(S(=O)(=O)Nc2cc3c(cc2C(=O)Nc2nc(-c4ccccc4)cs2)OCO3)cc1`, the “activity change, negative = inhibition” value is -7.74%.

Regarding `N#Cc1ccc(N[S+](=O)([O-])c2ccc(Nc3nc(-c4ccccc4)cs3)cc2)cc1`, the “activity change, negative = inhibition” value was -1.51%.

On to `O=C(Nc1nc(-c2ccccc2)cs1)c1ccncc1NS(=O)(=O)c1cccc2cccnc12`, for which the “activity change, negative = inhibition” value is -14.6%.

In the case of `Cc1ccc(S(=O)(=O)Nc2ccc(Br)cc2C(=O)Nc2nc(-c3ccccc3)cs2)cc1`, the “activity change, negative = inhibition” value is -7.49%.

System in another assay: not listed separately
Put plainly: qHTS for Inhibitors of Ubiquitin-specific Protease USP2a Using CHOP2 as the Reporter: Cytotox Assay (AID 652170). Also: nearly all actives have a fitted effect of over 70% in size. Also: potency is read from the fitted curve at half-maximal effect.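 As to activity change, negative = cytotoxicity: HCT116 human colon cancer cells at 600 per well; plate controls were DMSO-treated cells for no effect and wells without cells for full effect.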 As to conditions: HCT116 viability, CellTiter-Glo luminescence, 72 h; series mostly up to 46.1 µM; activity change, negative = cytotoxicity: at the top concentration. The essentials: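 Cytotoxicity read as ATP luminescence (CellTiter-Glo) after 72 hr compound treatment at 37 deg C. Cells: HCT116, 600/well in DMEM plus 10% FBS. Normalization between DMSO-treated cells and cell-free wells.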
`O=S(=O)(Nc1nccs1)c1ccc(Nc2nc(-c3ccccc3)cs2)cc1`: the “activity change, negative = cytotoxicity” value is -6.95%.

Take `N#Cc1ccc(NS(=O)(=O)c2ccc(NC(=O)Cc3ccc(Cl)c(Cl)c3)cc2)cc1`: the “activity change, negative = cytotoxicity” value was 6.58%.

Turning to `O=[S+]([O-])(NCc1nccs1)c1ccc(Nc2nc(-c3ccccc3)cs2)cc1`, the “activity change, negative = cytotoxicity” value was 1.15%.

Turning to `N#Cc1ccc(NS(=O)(=O)c2ccc(NC(=O)Cc3ccc(F)c(Cl)c3)cc2)cc1`, the “activity change, negative = cytotoxicity” value is 18.9%.

For the compound `Cc1ccc(S(=O)(=O)Nc2cc3c(cc2C(=O)Nc2nc(-c4ccccc4)cs2)OCO3)cc1`, the Potency was 16.6 µM (active).

As to `N#Cc1ccc(N[S+](=O)([O-])c2ccc(Nc3nc(-c4ccccc4)cs3)cc2)cc1`, the “activity change, negative = cytotoxicity” value was 11.4%.

Consider `NS(=O)(=O)c1ccc(Nc2nc(-c3ccccc3)cs2)cc1`, for which the “activity change, negative = cytotoxicity” value is 4.98%.

Turning to `O=C(Nc1nc(-c2ccccc2)cs1)c1ccncc1NS(=O)(=O)c1cccc2cccnc12`, the “activity change, negative = cytotoxicity” value was -13.3%.

Take `Cc1ccc(S(=O)(=O)Nc2ccc(Br)cc2C(=O)Nc2nc(-c3ccccc3)cs2)cc1`: the Potency was 4.69 µM (active).

For the next assay, the target named is Ubiquitin carboxyl-terminal hydrolase 2 (Homo sapiens) (UniProt O75604). The assay is described as follows: qHTS for Inhibitors of Ubiquitin-specific Protease USP2a Using CHOP2 as the Reporter: K484 Substrate (AID 652173).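 Also: cleavage of internally quenched K48 di-ubiquitin substrate measured as rising fluorescence over time; nearly all actives have a fitted effect of over 70% in size.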 Also: potency is read from the fitted curve at half-maximal effect. As to conditions: USP2 cleavage of DiUb K48 IQF substrate, fluorescence; series mostly up to 57.5 µM; activity change, negative = inhibition: at the top concentration. The essentials:
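Kinetic fluorescence (Ex 525/Em 598) tracked cleavage of an internally quenched K48 di-ubiquitin substrate, added as a 100 nM solution. The enzyme was added as a 5 nM USP2 solution before compound pinning, with no-enzyme controls. Buffer: Tris pH 8, beta-mercaptoethanol, CHAPS.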
For `O=S(=O)(Nc1nccs1)c1ccc(Nc2nc(-c3ccccc3)cs2)cc1`, the “activity change, negative = inhibition” value was -12.7%.

In the case of `N#Cc1ccc(NS(=O)(=O)c2ccc(NC(=O)Cc3ccc(Cl)c(Cl)c3)cc2)cc1`, the Potency is 7.69 µM (active).

In the case of `O=[S+]([O-])(NCc1nccs1)c1ccc(Nc2nc(-c3ccccc3)cs2)cc1`, the “activity change, negative = inhibition” value was -9.15%.

As to `N#Cc1ccc(NS(=O)(=O)c2ccc(NC(=O)Cc3ccc(F)c(Cl)c3)cc2)cc1`, the Potency is 24.3 µM (active).

On to `Cc1ccc(S(=O)(=O)Nc2cc3c(cc2C(=O)Nc2nc(-c4ccccc4)cs2)OCO3)cc1`, for which the Potency was 1.37 µM (active).

As to `N#Cc1ccc(N[S+](=O)([O-])c2ccc(Nc3nc(-c4ccccc4)cs3)cc2)cc1`, the “activity change, negative = inhibition” value is -13.1%.

`NS(=O)(=O)c1ccc(Nc2nc(-c3ccccc3)cs2)cc1`: the Potency was 21.7 µM (active).

`O=C(Nc1nc(-c2ccccc2)cs1)c1ccncc1NS(=O)(=O)c1cccc2cccnc12`: the Potency is 7.69 µM (active).

Consider `Cc1ccc(S(=O)(=O)Nc2ccc(Br)cc2C(=O)Nc2nc(-c3ccccc3)cs2)cc1`, for which the Potency was 0.968 µM (active).
